# The source made the active and inactive calls. Unless noted, the rule behind the calls is not given here.
# Columns and labels:
# [1] = test system: Wnt5a (protein binding on small-molecule microarray); assay: Wnt5a binders on small-molecule microarray, primary screen, biophysical, 635/667 nm fluorescence (AID 1142); conditions: 635 nm fluorescence, higher = more signal;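 note: fluorescence read at 667 nm with signal to noise per printed feature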
# [2] = cell viability in Huh7 cells, primary screen, cytotoxicity control for HCV replication inhibitor project, CellTiter-Glo luminescence, basal, 48 h (AID 1143); conditions: Huh7 HCV replicon, higher = more signal, called active from +8 up or from −8 down;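 note: Huh7 hepatoma cells carrying a hepatitis C replication reporter with no stimulus; test concentration not given here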
# [3] = P. aeruginosa biofilm formation inhibitors, primary screen, PAO1 strain, BacTiter-Glo luminescence, LB-PBS (AID 1144); conditions: 12 h, higher = more signal
# [4] = CREB reporter modulators without forskolin, primary screen, cell-based, PC12, CRE-LacZ reporter, unstimulated (AID 1145); conditions: no forskolin, luminescence, 4.5 h, higher = more signal, called active from +8 up or from −8 down
# [5] = CREB reporter modulators under forskolin, primary screen, cell-based, PC12, CRE-LacZ reporter, forskolin-stimulated (AID 1146); conditions: luminescence, 4.5 h, higher = more signal, called active from +8 up or from −8 down;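 note: PC12 cells with 6xCRE LacZ reporter stimulated by forskolin 10 µM; beta-galactosidase reporter signal reflecting CREB driven transcription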
# [6] = molecular target: Streptavidin (Streptomyces avidinii) (UniProt P22629); assay: streptavidin binders on small-molecule microarray, primary screen, artefact control for SMM compound annotation, biophysical, 635/667 nm fluorescence (AID 1147); conditions: streptavidin binding, higher = more signal;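 note: signal reflects streptavidin binding to arrayed compounds as a control protein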
# Sequence of Streptavidin (Streptomyces avidinii) (P22629 whole entry, looked up): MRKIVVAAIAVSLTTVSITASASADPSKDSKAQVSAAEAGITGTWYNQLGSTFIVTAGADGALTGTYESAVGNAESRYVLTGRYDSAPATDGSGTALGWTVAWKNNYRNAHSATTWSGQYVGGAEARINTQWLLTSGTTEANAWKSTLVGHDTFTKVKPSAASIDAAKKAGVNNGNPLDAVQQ
# [7] = small-molecule binders of probe aInhba, primary screen, biochemical, small-molecule microarray, 635/667 nm fluorescence (AID 1148); conditions: higher = more signal;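 note: score merges 667nm spot fluorescence with signal-to-noise for antibody binding to printed compounds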
# Torsin-1A (Homo sapiens) [8] = molecular target: Torsin-1A (Homo sapiens) (UniProt O14656); assay: torsin A binders from cell lysate, primary screen, small-molecule microarray, wild-type, 635/667 nm (AID 1149); conditions: COS7 hTOR1A-WT lysate, 635 nm fluorescence, higher = more signal
# Sequence of Torsin-1A (Homo sapiens) (O14656 whole entry, looked up): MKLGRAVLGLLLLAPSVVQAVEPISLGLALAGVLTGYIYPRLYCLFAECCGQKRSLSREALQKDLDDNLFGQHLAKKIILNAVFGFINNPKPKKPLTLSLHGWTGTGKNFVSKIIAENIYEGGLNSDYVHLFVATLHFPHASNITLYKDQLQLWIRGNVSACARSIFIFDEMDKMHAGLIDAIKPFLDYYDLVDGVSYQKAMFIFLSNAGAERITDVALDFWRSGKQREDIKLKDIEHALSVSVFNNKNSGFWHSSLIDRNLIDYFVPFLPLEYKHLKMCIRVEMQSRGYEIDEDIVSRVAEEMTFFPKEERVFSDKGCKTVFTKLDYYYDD
# Torsin-1A (Homo sapiens) [9] = molecular target: Torsin-1A (Homo sapiens) (UniProt O14656); assay: small-molecule binders of mutant TOR1A in lysate, primary screen, cell lysate, small-molecule microarray, COS7 lysate, 635/667 nm fluorescence (AID 1150); conditions: COS7 hTOR1A mutant lysate, 635 nm fluorescence, higher = more signal;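 note: score pools 667 nm emission and signal to noise measuring lysate protein binding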
# [10] = test system: Sonic hedgehog protein (Shh); assay: small-molecule binders of Shh protein, primary screen, biochemical, small-molecule microarray, 635/667 nm fluorescence (AID 1151); conditions: small-molecule microarray binding, 635 nm fluorescence; higher = more signal;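 note: Shh protein binding to compounds spotted on small-molecule microarray slides; score combines spot fluorescence intensity with signal-to-noise across triplicate slides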
SMILES,composite z-score [1],z-score [2],z-score [3],z-score [4],z-score [5],composite z-score [6],composite z-score [7],composite z-score (Torsin-1A (Homo sapiens) [8]),composite z-score (Torsin-1A (Homo sapiens) [9]),composite z-score [10]
COc1ccccc1CN1C(=O)c2ccccc2[C@@H](C(=O)NCCN2CCOCC2)[C@@H]1c1ccc(CO)cc1,0.274,-0.916 (inactive),-1.04 (inactive),0.001 (inactive),-1.09 (inactive),0.156,-0.13,0.52,0.767,0.197
O=C1OCCC=C[C@H]2OC34C=CCN(Cc5ccccc5)C(=O)[C@H]3N(CCCCCCO)C(=O)[C@@H]4C12 (stereo not given in full),-0.751,0.404 (inactive),-0.616 (inactive),-0.761 (inactive),-0.395 (inactive),-0.887,-0.441,-1.92,-1.4,0.628
CC(=O)NCCCC[C@@H]1NC(=O)[C@@H]2C[C@H](C(=O)NCCCCCCNC(=O)CS)[C@H](c3ccc(O)cc3)N2C1=O,-0.126,0.448 (inactive),-0.388 (inactive),-0.268 (inactive),-0.277 (inactive),0.453,-0.0944,0.957,0.936,0.377
Cc1cc(C)c(C(O)C2C=CC3C(=O)N(C)C(=O)C3N2Nc2ccccc2)c(C)c1 (stereo not given),0.701,1.06 (inactive),0.3 (inactive),0.246 (inactive),-0.354 (inactive),0.66,1.55,0.405,0.738,-0.0207
COC(=O)c1ccc(OC)c(/C=C\CC(OC(C)=O)c2ccccc2)c1 (stereo not given),-0.136,-1.38 (inactive),0.623 (inactive),0.479 (inactive),-0.0792 (inactive),3.16,-0.179,-0.0525,-0.165,0.539
O=C(OCCF)C1=CCC(c2cccc(Cl)c2)O1 (stereo not given),0.236,-2.33 (inactive),-0.0826 (inactive),-0.0137 (inactive),0.351 (inactive),0.112,-0.0468,1.09,2.19,0.299
O=c1oc(-c2ccccc2)nc2cc(Br)ccc12,0.147,-0.746 (inactive),0.786 (inactive),0.416 (inactive),0.827 (inactive),0.0708,-0.176,0.641,0.508,0.44
